Measured values: PubChem BioAssay AID651610 (Broad Institute, 2012)
Where “and” joins values, the source holds several entries; their conditions need not be identical. Equal values may be shown once. In all, about 360,000 compounds went through this assay and about 3,900 (1.1%) were called active. This excerpt belongs to a sample that is enriched for actives. Values without a mark were called inactive.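 Rule for the calls: active = mean replicate inhibition score of at least 50 and every replicate individually at or above 50; inconclusive = only one of the two criteria met; inactive = mean below 50 and not all replicates reaching 50.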

assay: blockers of JRFL envelope-mediated fusion – HeLa-JRFL effector, CEM21 target cells, luciferase, primary screen (AID 651610); details: HeLa-JRFL Env/CEM21 cell fusion, hits give high values; at 12.3 µM unless noted;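 note: 0% = plate neutral controls and 100% = maraviroc near 300 nM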

| Compound | inhibition |
| --- | --- |
| O=C1CC(=O)N(Cc2ccccc2)C(=O)N1CCCCCCN1C(=O)CC(=O)N(Cc2ccccc2)C1=O | -2.61% |
| Cc1cc(N2CCNC[C@@H]2C)ccc1N1CC[C@H](O)C1 | 0.23% |
| CC(C)(C)c1ccc(CN2C(=O)CN=C(c3ccccc3)c3ccccc32)cc1 | 86.8% (active) |
| C[C@H](CO)N1C[C@H](C)[C@H](CN(C)C(=O)Oc2ccc3ccccc3c2)OCc2cnnn2CCCC1=O | -15.9% [at 16.7 µM] |
| CCOC(=O)[C@@H]1[C@@H]2NC(=O)N[C@@]1(C)Oc1ccccc12 | -2.84% [at 16.7 µM] and -0.731% [at 16.7 µM] |
| O=S(=O)(c1ccccc1)N1CCC2CCNC2C1 (stereo not given) | -11.9% |
| CCC(C)(O)C(=O)OC1C(=O)OC2CC3C(C)=CC(=O)C(O)C3(C)C3C4(O)OCC23C1C(C)C4O (stereo not given) | 75.7% (active) |
| O=C(c1ccccc1)C(O)(CN1CCCCC1)c1ccccc1 (stereo not given) | 8.44% |
| CC(=O)C1(O)CCC2C3CCC4=C(Cl)C(=O)CCC4(C)C3CCC21C (stereo not given) | 16.9% |
| C[C@@H]1CN([C@H](C)CO)C(=O)CCCn2cc(nn2)CO[C@@H]1CN(C)C(=O)Oc1cccc2ccccc12 | 0.664% [at 16.7 µM] |
| CCCCCCCCCCCCn1ccc(=N)cc1 | 69% (active) |
| CS(=O)(=O)N1CCC2CCNC2C1 (stereo not given) | -7.16% |
| O=C(O)[C@@H]1[C@@H](CO)[C@@H]2Cn3c(ccc(-c4ccccc4F)c3=O)[C@H]1N2C(=O)c1cccnc1 | 1.12% [at 16.7 µM] |
| COC(=O)C[C@@H]1CC[C@@H]2NC[C@@H](O)COC[C@H]2O1 | -11.9% [at 16.7 µM] |
| O=C(O)[C@H]1[C@H](CO)[C@H]2Cn3c(ccc(-c4ccccc4F)c3=O)[C@@H]1N2C(=O)c1cccnc1 | -4.52% [at 16.7 µM] |
